Assay results published in PubChem BioAssay AID1468 (National Center for Advancing Translational Sciences (NCATS), 2008).
Values joined by “and” are separate entries in the source; they are usually repeats but may differ in a detail not shown here. Equal entries are not always repeated. The whole screen tested about 280,000 compounds, of which about 1,100 (0.39%) were called active. Roughly 7% stayed inconclusive and do not appear here. This is one part of a sample in which actives are shown more often than they occur. Calls follow the shape of the dose curve; as a rule, active = well fitted inhibition curve with a large enough effect; inconclusive = small, poorly fitted or top-dose-only effect, or effect the other way; inactive = flat fitted curve, though single readings scatter.

target: Microtubule-associated protein tau (Homo sapiens) (UniProt P10636); experiment: qHTS for Inhibitors of Tau Fibril Formation, Fluorescence Polarization; conditions: K18 P301L tau heparin fibrillization, Alexa594 FP, 6 h; series mostly up to 57.7 µM; also: nearly all actives have a fitted effect of over 55% in size
In short: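 K18 P301L tau (15 uM unlabeled/0.24 uM Alexa 594-labeled, final) + compound + heparin 20 uM final; 100 mM NaOAc pH 7; 6 hr 37 C; ThT 30 uM final added, 1 hr RT; FP ex 555/em 632 nm.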
Potency is read from the fitted curve at half-maximal effect.

Microtubule-associated protein tau (Homo sapiens), sequence (P10636 561-689 P618L limits assumed): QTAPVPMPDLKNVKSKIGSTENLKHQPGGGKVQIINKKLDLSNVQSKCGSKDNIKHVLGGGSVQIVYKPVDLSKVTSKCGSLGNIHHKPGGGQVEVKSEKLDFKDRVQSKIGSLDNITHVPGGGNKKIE

Potency, inactive:
COc1ccccc1Oc1nc(-c2cccnc2)nc2ccccc12
c1ccc2c(Nc3ccncc3)nc(-c3ccoc3)nc2c1
CCc1ccc(NC(=O)CN2CCSc3ccc(S(=O)(=O)N4CCCC4)cc32)cc1
COc1ccc(Cc2nc3ccc(C(=O)NCc4ccccc4C)cc3o2)cc1
Cc1cc(C)c2oc(C(=O)Nc3ccc(S(=O)(=O)N(C)c4ccccc4)cc3)cc(=O)c2c1
CCOc1ccc(CNC(=O)c2cc(-c3ccc(Cl)s3)nc3ccccc23)cc1
CCCOc1ccc(NC(=O)CC2C(=O)N(c3ccccc3)C(=O)N2Cc2ccco2)cc1 (stereo unspecified)
O=C(Nc1ccccc1)Nc1nc2ccccc2s1
COc1ccccc1CNC(=O)CCn1c(=O)c2ccccc2n(CC(=O)Nc2ccc(Br)cc2F)c1=O
COC(=O)c1sccc1S(=O)(=O)N(CC(=O)Nc1ccc(C)c(F)c1)c1ccc(C)c(C)c1
CCOc1ccc(CNC(=O)Cn2cc3c(n2)-c2c(oc(C(=O)N4CCCC4)c2C)CC3)cc1
COc1ccc(-c2nc(SCC(=O)N3CCCCC3C)n[nH]2)cc1 (stereo unspecified)
O=C(O)c1ccc(NC(=O)c2cn(-c3ccccc3)nc2-c2ccc(Cl)cc2)cc1
O=C(Nc1ccccc1)Nc1ccccc1C(=O)NCc1ccco1
O=S(=O)(c1ccccc1)c1nc(-c2ccc(Cl)cc2Cl)oc1N1CCCCC1
CCN(CC(=O)NCCc1ccccc1)S(=O)(=O)c1ccccc1
O=C(CCC(=O)N1CC2CCCN2c2ccccc21)NCc1ccccc1Cl (stereo unspecified)
CCOc1ccccc1CNCc1c(C(=O)O)c(C)n(Cc2ccc(C)cc2)c1C
O=C(Cn1ncc2c3ccccc3n(Cc3ccccc3)c2c1=O)NC1CCCCCC1
Cc1cc(NC(=O)Nc2ccc(Cl)cc2)n(-c2ccccc2)n1
O=C1OC(NC(=O)c2ccccc2)C(N2CCOCC2)=C1Cl (stereo unspecified)
CCOc1ccc(Nc2ncnc3scc(-c4ccc(OC)cc4)c23)cc1
CC(C)Cn1c(=O)c2ccccc2n2c(-c3cccc(Cl)c3)nnc12
COc1ccc(NC(=O)Nc2ccc3nsnc3c2)cc1
CN(C)c1cccc(C(=O)Nc2nc3ccc(S(=O)(=O)NC(C)(C)C)cc3s2)c1
O=C(NCC(c1cccnc1)N1CCc2ccccc21)c1cccc(C(F)(F)F)c1 (stereo unspecified)
Cc1ccccc1CN1CCC(CNC(=O)c2cc3ccc4cccnc4c3[nH]2)CC1
Cc1ccc2nc(N3CCN(c4cccc(Cl)c4)CC3)c3nnnn3c2c1
CC(C)(C)OC(=O)N1CCC(c2c(C(=O)Nc3ccc4c(c3)OCO4)cnn2-c2ccccc2)CC1
COc1ccc(/C=C2\SC(=S)N(CC(=O)NNC(=O)c3ccncc3)C2=O)cc1
O=c1[nH]c(=O)c2nc3ccccc3nc2[nH]1
Cc1ccccc1CNC(=O)c1cccc(NC(=O)c2nsc3ccccc23)c1
COc1ccccc1N1CCN(C2C(=O)c3ccccc3N2C(C)=O)CC1 (stereo unspecified)
O=C1CCCC2=C1C(c1ccccc1)n1c(s/c(=C/c3cccc(F)c3)c1=O)=N2 (stereo unspecified)
O=C(O)/C=C/c1cn(-c2ccccc2)nc1-c1cccs1
Clc1ccc(CSc2nncn3c2cc2occc23)cc1
Cc1ccc(N(CC(=O)NCC(C)c2ccccc2)S(=O)(=O)N(C)C)cc1 (stereo unspecified)
c1ccc(-n2nnnc2N2CCOCC2)cc1

Potency, active:
O=C(CSc1nnnn1-c1ccc(O)cc1)N1N=C(c2ccc3ccccc3c2)CC1c1ccccc1 (stereo unspecified) 25.1 µM
O=C(Nc1ccc2ccccc2c1)Nc1ccc2snnc2c1 11.2 µM
COc1cccc(-c2nc(Nc3ccncc3)c3ccccc3n2)c1 14.1 µM
CC(=O)Oc1c2c(c3c(c1CC=C(C)C)O[C@@]14C(=CC5CC1C(C)(C)OC4(C/C=C(\C)C(=O)O)C5=O)C3=O)OC(C)(CCC=C(C)C)C=C2 (stereo partly specified) 35.5 µM
COc1ccc2[nH]cc(/C=C(/C#N)S(=O)(=O)c3ccccc3)c2c1 28.2 µM
CC(C)c1ccc2oc(-c3cc(NC(=O)c4cccs4)ccc3Cl)nc2c1 12.6 µM
CCN(CC)S(=O)(=O)c1ccc2[nH]cc(C(=O)NCCc3ccccc3)c(=O)c2c1 12.6 µM and 14.1 µM
CCNS(=O)(=O)c1ccc(NC(=O)Nc2cccc(C(F)(F)F)c2)cc1 25.1 µM
